Experimental data: PubChem BioAssay AID1645860 (Buhrlage Lab, Dana-Farber Cancer Institute and Novartis …, 2021)
In all, about 47,000 compounds went through this assay and about 2,500 (5.3%) were called active. This is one part of a sample in which actives are shown more often than they occur. No stated cut-off is given here; in the data, active means inhibition above about 30%; inactive means the rest. *1 amine or outer side, *2 acyl side, *3 side chain or, on linkers, in order; H or OH if unused. Where a SMILES comes first, the peptide text is derived from it. [ ]: non-standard residue; d: D form. ξ: configuration not given here. ξβ3hGly(undecyl) = CCCCCCCCCCCC(CC(=O)[*:2])N[*:1]

target: Ubiquitin carboxyl-terminal hydrolase 30 (Homo sapiens) (UniProt Q70CQ3); experiment: blocks human USP30 ubiquitin-rhodamine cleavage (AID 1645860); settings: purified USP30, Ub-rhodamine cleavage fluorescence; at 25 µM; active compounds read high
Sequence (Q70CQ3 whole entry, looked up): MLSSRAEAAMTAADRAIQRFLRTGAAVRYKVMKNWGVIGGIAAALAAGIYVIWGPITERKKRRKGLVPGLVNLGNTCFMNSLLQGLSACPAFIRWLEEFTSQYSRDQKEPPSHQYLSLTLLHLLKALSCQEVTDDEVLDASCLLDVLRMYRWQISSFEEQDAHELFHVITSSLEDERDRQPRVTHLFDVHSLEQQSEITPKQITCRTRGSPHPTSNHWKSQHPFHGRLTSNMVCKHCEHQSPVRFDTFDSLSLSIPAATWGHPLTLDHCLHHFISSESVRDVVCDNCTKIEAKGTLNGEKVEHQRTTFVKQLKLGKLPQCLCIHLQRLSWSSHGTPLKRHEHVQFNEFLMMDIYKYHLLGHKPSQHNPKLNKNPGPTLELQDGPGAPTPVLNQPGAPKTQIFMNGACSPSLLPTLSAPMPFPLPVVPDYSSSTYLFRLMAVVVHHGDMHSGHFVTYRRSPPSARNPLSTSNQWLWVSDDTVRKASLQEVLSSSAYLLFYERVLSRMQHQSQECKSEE

Compound | inhibition
COc1ccc(C2(C(=O)Nc3cccnc3)CCOCC2)cc1 | -2.08% (inactive)
Cc1ccc(N(C)C(=O)CCn2cnc3ccccc3c2=O)cc1 | -5.01% (inactive)
Cc1ccc(NC(=O)Cc2nc(-c3ccccc3)n[nH]2)cc1 | 44.3% (active)
CC1CCC(NC(=O)Cn2c(=O)[nH]c3ccccc3c2=O)CC1 (stereo not drawn) | 26.9% (inactive)
CC(=O)c1cccc(NC(=O)c2cccc(-c3nc(-c4ccccc4)no3)c2)c1 | -9.31% (inactive)
O=C(CCc1nnc2n(CCc3ccccc3)c(=O)c3ccccc3n12)NCCN1CCCC1 | 13.2% (inactive)
COc1ccc(-c2ocnc2C(=O)NCc2ccc(OC)c(OC)c2)cc1 | -6.37% (inactive)
COc1ccc(CN[C@H]2[C@H](O)[C@H](O)C[C@@H]2c2ccccc2)cn1 | -17.6% (inactive)
O=c1c2cnc(N3CCOCC3)nc2ccn1CCc1ccccc1 | 12.9% (inactive)
Cc1nn(-c2ccccc2)c2c1c(C)c(CCC(=O)N1CCN(c3ccc(F)cc3)CC1)c(=O)n2C | -7.59% (inactive)
CC(C)(C)n1nc(C2CC2)c(Br)c1NC(=O)c1ccccc1F | 35.5% (active)
CCCCCCCCCCCC1CC(=O)NC(CC(N)=O)C(=O)NC(Cc2ccc(O)cc2)C(=O)NC(CC(N)=O)C(=O)NC(CCC(N)=O)C(=O)N2CCCC2C(=O)NC(CC(N)=O)C(=O)NC(CO)C(=O)N1 (stereo not drawn) (cyclo([ξβ3hGly(undecyl)]NYNQPNS); configuration not given here) | -32.4% (inactive)
CC1(C)OC(=O)[C@@]2(C)N[C@]1(C)C[C@@H]2C(=O)Nc1ccc(O)cc1 | -11.1% (inactive)
O=C(Nc1ccccc1F)C1CCCN(c2nnc3ccccn23)C1 (stereo not drawn) | 8.96% (inactive)
O=C(COc1ccc2oc3c(c2c1)CCCC3)Nc1ccccn1 | 48.3% (active)
Cc1c(S(=O)(=O)N2CCCCC2)c(C)n(C)c1-c1nnc(C2CCC2)o1 | 3.55% (inactive)
COc1ccccc1OCC(=O)Nc1cc(C(F)(F)F)ccc1N1CCCCC1 | -1.33% (inactive)
O=C(CN1C(=O)C2CCCC2=Nc2ccccc21)Nc1ccc(F)cc1F (stereo not drawn) | 32.2% (active)
O=C(Nc1cnc(N2CCCC2)nc1)c1ccco1 | -2.69% (inactive)
CN(c1ccccc1)c1nc(=O)n(CC(=O)Nc2ccc3c(c2)OCCO3)c2ccccc12 | 42.3% (active)
O=C(CN1CCCC1c1ccc2c(c1)OCCCO2)NCCc1ccccc1F (stereo not drawn) | -52% (inactive)
CN1CCN(S(=O)(=O)c2cccc(C(=O)Nc3cccc(S(N)(=O)=O)c3)c2)CC1 | 7.83% (inactive)
CC(C)=CCc1cc(O)ccc1O | 0.263% (inactive)
